GPT2 inhibitor = inhibitors of human GPT2 alanine aminotransferase. Q8TD30. Recombinant GPT2, coupled pyruvate oxidase/HRP Amplex Red fluorescence. Potency, µM (top dose mostly 57.7 µM), for inactives: at the highest dose activity change, negative = inhibition, most hits filed as inhibitors. 100,000 compounds, 0.25% hits; note: % is set by controls: 0 for no effect and ±100 for the full control effect; nearly all actives have a fitted effect of over 60% in size
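Fluorescence of coupled pyruvate oxidase/HRP/Amplex Red system (50uM Amplex, 30 min, dark) reports pyruvate formed by GPT2. Enzyme reaction: 10ng/uL GPT2, 2mM L-alanine, 250uM a-KG, 30 min room temperature, pH 7.5; 50uM AOA control.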
NIH3T3 tox = kills NIH 3T3 cells. NIH 3T3 viability, CellTiter-Glo ATP luminescence, 48-72 h. Potency, µM (series often up to 96.7 µM), for inactives: top-dose activity change, negative = cytotoxicity, most hits filed as inhibitors. 94,000 compounds, 4.3% hits; note: % is set by controls: 0 for no effect and ±100 for the full control effect; nearly all actives have a fitted effect of over 55% in size
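ATP-dependent luminescence (CellTiter-Glo) served as the viability signal for NIH 3T3 cells treated with compound for 48 or 72 hr at 37 °C.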
hNpr1 antagonist = human Npr1 receptor antagonism. P16066. HEK293 hNpr1 GloSensor cGMP, ANP-stimulated luminescence. Potency, µM (highest dose often 46.3 µM), without a hit: at the highest dose activity change, negative = inhibition, most hits filed as inhibitors. 76,000 compounds, 1.6% hits; calls by dose curve; note: % is set by controls: 0 for no effect and ±100 for the full control effect; nearly all actives have a fitted effect of over 60% in size
Target sequence (P16066 whole entry, looked up): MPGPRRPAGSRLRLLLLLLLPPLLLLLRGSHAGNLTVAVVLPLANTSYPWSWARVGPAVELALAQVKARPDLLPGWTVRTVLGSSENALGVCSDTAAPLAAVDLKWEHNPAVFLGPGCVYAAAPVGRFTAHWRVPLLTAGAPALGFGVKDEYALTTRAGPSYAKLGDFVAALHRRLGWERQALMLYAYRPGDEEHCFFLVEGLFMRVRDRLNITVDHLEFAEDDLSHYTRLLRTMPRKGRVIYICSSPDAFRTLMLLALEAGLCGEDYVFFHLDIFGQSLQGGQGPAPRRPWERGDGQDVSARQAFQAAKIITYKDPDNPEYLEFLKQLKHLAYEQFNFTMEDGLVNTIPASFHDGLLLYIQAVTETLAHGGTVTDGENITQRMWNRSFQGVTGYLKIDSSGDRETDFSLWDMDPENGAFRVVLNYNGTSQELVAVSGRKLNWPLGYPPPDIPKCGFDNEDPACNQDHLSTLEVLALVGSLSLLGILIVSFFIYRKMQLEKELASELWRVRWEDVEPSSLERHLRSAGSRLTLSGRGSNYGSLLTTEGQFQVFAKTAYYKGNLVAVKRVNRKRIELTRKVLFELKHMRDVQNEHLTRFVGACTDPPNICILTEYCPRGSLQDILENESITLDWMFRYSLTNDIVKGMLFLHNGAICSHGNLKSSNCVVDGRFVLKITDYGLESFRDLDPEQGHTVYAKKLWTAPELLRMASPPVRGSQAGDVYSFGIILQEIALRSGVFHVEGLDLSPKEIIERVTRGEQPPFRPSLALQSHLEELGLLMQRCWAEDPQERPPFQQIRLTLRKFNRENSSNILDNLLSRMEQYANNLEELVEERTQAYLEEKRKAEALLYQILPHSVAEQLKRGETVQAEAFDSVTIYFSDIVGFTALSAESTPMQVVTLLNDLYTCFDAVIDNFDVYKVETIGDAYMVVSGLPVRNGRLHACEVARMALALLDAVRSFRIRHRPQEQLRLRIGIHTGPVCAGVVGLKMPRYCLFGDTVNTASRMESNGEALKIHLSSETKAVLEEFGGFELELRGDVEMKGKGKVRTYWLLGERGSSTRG
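HEK293 cells stably expressing human Npr1 and cGMP GloSensor pGS-40F, loaded 2 h with 2% GloSensor reagent, given compound 30 min at room temperature. Luminescence read before and 20 min after 0.1 nM hNppA.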
HEK293 tox = HEK 293 cell cytotoxicity; AID 1345083; Potency, µM (series often up to 115 µM), inactives show top-dose activity change, negative = cytotoxicity, hits mostly inhibitors; HEK 293 viability, ATP luminescence (CellTiter-Glo), 48-72 h; 94,000 compounds, 6.6% hits; note: % is set by controls: 0 for no effect and ±100 for the full control effect; nearly all actives have a fitted effect of over 60% in size
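qHTS cytotoxicity; HEK 293, 250 cells/well; compound pinned; 48 or 72 hr, 37 degree Celsius, 5% CO2, 95% humidity; CellTiter-Glo, 10 min RT; luminescence (ATP).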
FLuc inh-1 = inhibitors of firefly (Photinus pyralis) luciferase. Potency, µM (top dose mostly 115 µM), hits mostly inhibitors. purified P. pyralis luciferase, luminescence, biochemical. 76,000 compounds, 2.5% hits. AID 1347043; note: % is set by controls: 0 for no effect and ±100 for the full control effect; nearly all actives have a fitted effect of over 65% in size
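Cell-free enzyme assay, 10nM P. pyralis luciferase, luciferin and ATP each at 10uM. Inhibition profiled over a 6-point titration, read as luminescence.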
FLuc SDR -ATP = firefly luciferase binding stabilization, ATP absent | Purified FLuc-C-HiBiT, Nano-Glo HiBiT luminescence, no ATP | 1,300 compounds, 7.8% hits | Potency, µM (highest dose often 32.7 µM), without a hit: at the highest dose activation (signal gain), usual class: activators | shares compounds with FLuc inh-1 | AID 1963318; note: nearly all actives have a fitted effect of over 55% in size
FLuc SDR ATP = binders stabilizing firefly luciferase, plus ATP. AID 1963319. purified FLuc-C-HiBiT + ATP, HiBiT complementation luminescence. Potency, µM (doses to about 32.7 µM), without a hit: at the top dose activation (gain of signal), actives largely listed as activators. 1,300 compounds, 8.7% hits. shares compounds with FLuc inh-1;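 note: signal reports ligand binding via conformational change of the enzyme rather than luciferase catalysis; % of control where 0% means no effect; nearly all actives have a fitted effect of over 55% in size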
FLuc inh-2 = inhibitors of firefly luciferase enzymatic activity. shares compounds with FLuc inh-1. purified FLuc-C-HiBiT enzyme, luciferin luminescence. Potency, µM (doses to about 32.7 µM), without a hit: at the highest dose activity change, negative = inhibition, most hits filed as inhibitors. 1,300 compounds, 42% hits; note: % is set by controls: 0 for no effect and ±100 for the full control effect; nearly all actives have a fitted effect of over 70% in size
* hit, by the source's call; i = inactive; u = inconclusive; x = not tested or not shown; [ ] = another dose, or the depositor's remark. Most compounds without a hit are left out; they make up all but 10% or so of the library. Unless noted, calls come from the whole dose curve; as a rule, active = well fitted curve in the direction sought with a large enough effect; inconclusive = small, poorly fitted or top-dose-only effect, or another doubt; inactive = no such curve, though single readings can be large; an effect the other way counts as inactive or inconclusive. Potency is the fitted concentration of half-maximal effect.

SMILES	GPT2 inhibitor	NIH3T3 tox	hNpr1 antagonist	HEK293 tox	FLuc inh-1	FLuc SDR -ATP	FLuc SDR ATP	FLuc inh-2
CC(C)(N)C(=O)N1CCC(n2nccc2NC(=O)c2cccc(F)c2)CC1	u	0%	5%	-8%	i	x	x	x
CC(=O)N1CCN(C(=O)[C@@H]2Cc3cn(Cc4cc(C)on4)c4cccc(c34)[C@H](CC(C)C)N2)CC1	-2%	-7%	6%	i	i	x	x	x
COc1ccc(-c2nc(-c3ccc(C(=O)O)cc3)no2)cc1	x	x	x	x	x	12µM*	0.11µM*	0.11µM*
CCCNc1cc(N2CCC(CCC(=O)O)CC2)ncn1	i	2%	3%	4%	40µM*	15%	9.9µM*	7.9µM*
Cc1cc2cc(-c3c(C)noc3C)nc(N3CCN(C)C(=O)C3)c2o1	-17%[88.5 µM]	u	0%[70.6 µM]	u	i	x	x	x
COC(=O)c1c(-c2cccs2)csc1NC(=O)c1ccc(C)cc1	x	x	x	x	x	11%	8%	u
Cc1cn2c(=O)cc(COC(=O)c3cccc(NC(=O)COc4ccccc4Cl)c3)nc2s1	x	x	x	x	x	13%	9.9µM*	7µM*
O=C(C1CCN(c2nc3ncccc3o2)CC1)N1CCC(Cc2ccccc2)CC1	i	u	x	u	x	x	x	x
Cc1ccc(-c2cc3c(=O)n(CCNC(=O)c4cccc(C#N)c4)ccn3n2)c(C)c1	i	35µM*	u	45µM*	2µM*	u	u	3.1µM*
COCCCn1c(=O)c(C(=O)N2CCN(C(=O)NC3CCCC3)CC2)nc2cccnc21	1%	-16%	x	4%	x	x	x	x
Cc1cccc(CCNC(=O)c2sc3nc4n(c(=O)c3c2C)CCCC4)c1	x	x	x	x	x	11%	8%	-5%
Cc1cccc2c1nc1n2[C@@H](CNS(=O)(=O)c2ccc(F)cc2)COC1	-4%[88.5 µM]	u	u	u	i	x	x	x
CNc1ccc2cc(-c3nc4ccc(C(=O)O)cc4s3)ccc2c1	x	x	x	x	x	1.1µM*	0.014µM*	0.007µM*
O=C(Nc1cnc(-c2ccccc2)nc1)C1CCCCC1	i	i	u	-9%	1µM*	u	u	2µM*
COc1ccccc1CN1CCN(C(=O)C2CCCN(Cc3cccnc3)CCC(=O)NCC2)CC1 (stereo not given)	i	-27%	-15%	-18%	i	x	x	x
Cc1cn2nc(C(=O)Nc3ccc4c(c3)OCCO4)cc2c(N2CCCC2)n1	i	u	-24%	u	i	x	x	x
Cc1ccc(/C=C/C(=O)N2CCC(c3nc4ccccc4o3)CC2)cc1	x	x	x	x	x	12%	u	u
COc1ccc(-c2cc3c(=O)n(CCNC(=O)c4c(F)cccc4Cl)ccn3n2)cc1	i	-15%	-23%	u	3.2µM*	u	u	u
Cc1ccc(-c2ncc(NC(=O)c3ccccc3F)cn2)cc1	-8%	i	u	6%	0.56µM*	26%	u	2µM*
Cc1ccc(-n2ncc3c(N(C)Cc4ccccc4)ncnc32)cc1	x	x	x	x	x	u	u	1.6µM*
O=C(NCCc1cccs1)C1CCN(C(=O)c2ncn3c2COC(c2ccccc2)C3)CC1 (stereo not given)	2%	-6%	-7%	-9%	7.1µM*	13%	u	4.4µM*
CCOc1ccc(NC(=O)CCc2c(C)nc3cc(-c4ccc(Cl)cc4)nn3c2C)cc1	x	x	x	x	x	22%	0.99µM*	2.8µM*
